High-throughput results: PubChem, The Scripps Research Institute Molecular Screening Center
MITF inh: blocks human microphthalmia-associated transcription factor; O75030; 650,000 compounds, 0.91% hits; inhibition, % at 2.6 µM; AlphaScreen MITF homodimerization, bead proximity signal; in the data active = inhibition above about 50%
FBW7 act: activators of human E3 ligase FBW7 | Q969H0 | AID 1259310 | normalized activity (activation), % at 26.1 µM | AlphaScreen FBW7–phospho-cyclin E peptide binding, activator screen | 650,000 compounds, 0.13% hits; in the data active = normalized activity above about 1.9%;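 note: purified mutant Fbw7 with reduced substrate affinity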
TEAD-YAP inh: TEAD-YAP interaction inhibition; HEK-TIYL cells, TEAD-Gal4/YAP UAS-luciferase luminescence; inhibition, % at 9.12 µM; 640,000 compounds, 1.4% hits; AID 1259422; in the data active = inhibition above about 32%
GPR151 activ: human GPR151 activation. Q8TDV0. PathHunter beta-arrestin GPR151 cells, luminescence. activation, % at 11.2 µM. 650,000 compounds, 1% hits. AID 1508602; in the data active = activation above about 4.9%
Target sequence (Q8TDV0 whole entry, looked up): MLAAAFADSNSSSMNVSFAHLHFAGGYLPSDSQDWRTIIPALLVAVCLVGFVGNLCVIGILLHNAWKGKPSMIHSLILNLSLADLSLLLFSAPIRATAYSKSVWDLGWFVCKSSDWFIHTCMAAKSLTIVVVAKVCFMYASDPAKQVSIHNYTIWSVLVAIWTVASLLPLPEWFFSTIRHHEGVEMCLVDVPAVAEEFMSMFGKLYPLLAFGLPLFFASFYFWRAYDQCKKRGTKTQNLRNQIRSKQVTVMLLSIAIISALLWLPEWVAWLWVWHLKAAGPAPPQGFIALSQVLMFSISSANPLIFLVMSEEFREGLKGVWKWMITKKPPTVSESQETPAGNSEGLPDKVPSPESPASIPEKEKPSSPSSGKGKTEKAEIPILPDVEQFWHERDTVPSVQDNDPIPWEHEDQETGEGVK
MITF inh conf: human MITF inhibition, confirmation | AlphaScreen MITF homodimerization, biotin/His-MITF beads | shares compounds with MITF inh | inhibition, % at 2.6 µM | AID 1259372 | 4,700 compounds, 16% hits;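 active = inhibition above a cutoff derived from the DMSO control wells, cut at about 28% in these data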;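 note: inhibitors lower the bead chemiluminescence by keeping MITF from dimerizing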
AlphaScreen DR: AlphaScreen optical interference, dose response counter-screen; AlphaScreen optical interference counterscreen, cell-free; 480 compounds, 6% hits; IC50, µM; shares compounds with MITF inh; call rule not given here
AlphaScreen intf2: AlphaScreen optical interference, counter-screen | shares compounds with MITF inh | LysRS AlphaScreen counterscreen, signal interference, triplicate | inhibition, % at 2.6 µM | 4,700 compounds, 7.6% hits | AID 1259376;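 active = inhibition above a cutoff derived from the DMSO control wells, cut at about 30% in these data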
Of the large screens only hits and unclear results are named; the others gave an inactive call (follow-up assays come after a bar, where shown). A selection: hits, their analogues and other compounds. The true share with any hit is near 3.5%.

O=C(O)c1cc(N2C(=O)/C(=C/c3ccc(Cl)cc3)C=C2c2ccccc2)ccc1O	none
CCC(C)OC(=O)C1=C(C)NC(=O)CC1c1ccccc1[N+](=O)[O-] (stereo not drawn)	none
c1cc(CN2CCN(C3CCCC3)CC2)ccn1	MITF inh 78.5 | MITF inh conf inactive | AlphaScreen intf2 inactive
CN(CCc1ccccn1)C(=O)c1ccc(F)cc1	MITF inh 77 | MITF inh conf inactive | AlphaScreen intf2 inactive
COc1cc(CN2CCN(C/C=C/c3ccccc3)CC2)ccc1O	MITF inh 52 | MITF inh conf inactive | AlphaScreen intf2 inactive
Cc1ccc(-n2nc(C(=O)Nc3cc(C)on3)c3c4ccccc4n(C)c3c2=O)cc1	none
CCOC(=O)c1cnc2nc(-c3ccc(Cl)cc3)[nH]n2c1=O	none
N#Cc1ccccc1NC(=O)c1ccc(S(=O)(=O)N2CCOCC2)cc1	MITF inh 55 | MITF inh conf inactive | AlphaScreen intf2 inactive
COc1ccc(NC(=O)NCc2noc3ccccc23)cc1Cl	none
CCOc1cc(CN2CCN(Cc3ccc4c(c3)OCO4)CC2)ccc1O	MITF inh 75 | MITF inh conf inactive | AlphaScreen intf2 inactive
O=C(Nc1ccc(N2CCOCC2)cc1)c1ccc2nc(-c3cccs3)sc2c1	MITF inh 55 | MITF inh conf 57 | AlphaScreen DR inactive | AlphaScreen intf2 inactive
COc1ccc(CCNC(=O)CN2CCN(Cc3nc(-c4ccco4)cs3)CC2)cc1OC	MITF inh 70 | MITF inh conf 28 | AlphaScreen DR inactive | AlphaScreen intf2 inactive
Cc1nc(NCCCn2ccnc2)cc(-c2cccc(C(F)(F)F)c2)n1	MITF inh 60.7 | MITF inh conf inactive | AlphaScreen intf2 inactive
N#CCCNc1cc(-c2cccc(C(F)(F)F)c2)nc(-c2cccnc2)n1	MITF inh 103.7 | MITF inh conf inactive | AlphaScreen intf2 inactive
c1cncc(CN2CCN(Cc3ccncc3)CC2)c1	MITF inh 77 | MITF inh conf inactive | AlphaScreen intf2 inactive
COc1ccc(OC)c(CN2CCC(C(N)=O)CC2)c1	none
CCOc1ccccc1/C=C1\NC(=S)NC1=O	none
COc1ccc(CN2CCN(Cc3ccc(F)cc3)CC2)c(OC)c1	MITF inh 81 | MITF inh conf inactive | AlphaScreen intf2 inactive
O=C(CN1CCOCC1)N/N=C/c1cn(Cc2ccccc2Cl)c2ccccc12	none
COCCCNC(=O)c1ccc(C)c(Cl)c1	none
Brc1ccc(CN2CCN(c3ncccn3)CC2)cc1	MITF inh 54 | MITF inh conf inactive | AlphaScreen intf2 inactive
Cc1c(C(=O)N2CCN(c3ccc(-c4ccccn4)nn3)CC2)cnn1-c1ccccc1	MITF inh 75 | MITF inh conf 96 | AlphaScreen intf2 101
COc1ccc(C2/C(=C(/O)c3ccc(C)cc3)C(=O)C(=O)N2CC(C)O)cc1OC (stereo not drawn)	MITF inh 68 | MITF inh conf inactive | AlphaScreen intf2 inactive
CN(C)C(CNCC(=O)Nc1ccc2c(c1)CCC2)c1ccccc1 (stereo not drawn)	none
O=C(O)c1cccc([N+](=O)[O-])c1C(=O)Nc1cccc(Cl)c1	none
CC(=O)c1ccc(-c2cnc3c(NCc4ccco4)nccn23)s1	none
COc1ccc(S(=O)(=O)N2CCC(N3CCC(C)CC3)CC2)cc1	MITF inh 55 | MITF inh conf 34 | AlphaScreen DR inactive | AlphaScreen intf2 inactive
CSc1nsc(NC(=O)c2ccc(F)cc2F)n1	none
O=C(Cn1cc(C(=O)c2ccco2)c2ccccc21)NCc1cccnc1	MITF inh 67.2 | MITF inh conf 62.0 | AlphaScreen DR inactive | AlphaScreen intf2 inactive
CC1CCCC(N2CCN(Cc3ccccc3F)CC2)C1 (stereo not drawn)	MITF inh 62.9 | MITF inh conf inactive | AlphaScreen intf2 inactive
c1ccc(COc2ccc(OCCCn3ccnc3)cc2)cc1	MITF inh 79, TEAD-YAP inh 54 | MITF inh conf inactive | AlphaScreen intf2 inactive
CCOC(=O)c1cnc(N2CCOCC2)[nH]c1=O	none
OC(CN1CCOCC1)CN1CCN(Cc2ccc3c(c2)OCO3)CC1 (stereo not drawn)	MITF inh 76.2 | MITF inh conf inactive | AlphaScreen intf2 inactive
O=C(NCc1ccccc1)c1cccc(F)c1	none
Cc1ccc(OCCCCN2CCCC2)c([N+](=O)[O-])c1	MITF inh 82.9 | MITF inh conf inactive | AlphaScreen intf2 inactive
O=C1NC(=S)NC(=O)C1=Cc1cc(Cl)ccc1OCc1ccc([N+](=O)[O-])cc1	none
CC(C)n1nccc1-c1nnc(NC(=O)c2ccc(Cl)cc2Cl)o1	none
Nc1nc(SCC(=O)Nc2cc([N+](=O)[O-])ccc2F)n[nH]1	MITF inh 51 | MITF inh conf inactive | AlphaScreen intf2 inactive
CSc1ccc(CC(=O)NCC2CCC3(CCN(Cc4ccccn4)CC3)O2)cc1 (stereo not drawn)	MITF inh 69.4 | MITF inh conf inactive | AlphaScreen intf2 inactive
c1cnc2c(c1)ccc1cccnc12	MITF inh 111, TEAD-YAP inh 35 | MITF inh conf 115 | AlphaScreen intf2 101
CCCCC[C@@H](O)/C=C/[C@H]1[C@H](C/C=C\CCCC(=O)O)[C@H](O)C[C@@H]1O	none (no result: FBW7 act, TEAD-YAP inh)
COC(=O)c1ccc(C2N(O)C3CCCCC3N2O)cc1 (stereo not drawn)	none
C(=N\n1cnnc1)/c1ccc2c(c1)OCO2	none
Cc1ccc(OCCNCCC(=O)O)cc1	MITF inh 57 | MITF inh conf inactive | AlphaScreen intf2 inactive
COc1ccc(C(=O)Nc2nnn(C)n2)cc1	none
CCCCC[C@@](C)(O)/C=C/[C@@H]1[C@@H](C/C=C\CCCC(=O)OC)[C@@H](O)C[C@H]1O	none (no result: FBW7 act, TEAD-YAP inh)
c1ccc(CNc2nc(Nc3ccccn3)nc3c2ncn3-c2ccsc2)cc1	none
COC(=O)c1ccccc1NC(=O)c1sc2ncn(CC(=O)N3CCCCC3)c(=O)c2c1C	none
Cc1cccc(NS(=O)(=O)c2cccc3c2C(=O)c2ccccc2C3=O)c1	none
O=[N+]([O-])c1cccc(CN2CCC(N3CCCCC3)CC2)c1	MITF inh 57.1 | MITF inh conf inactive | AlphaScreen intf2 inactive
CCOC(=O)COc1ccc(C=O)cc1OCC	MITF inh 76.2 | MITF inh conf inactive | AlphaScreen intf2 inactive
c1ccc(-c2cc(NCCCn3ccnc3)nc(-c3cccnc3)n2)cc1	MITF inh 53 | MITF inh conf inactive | AlphaScreen intf2 39
CC(C)c1ccc(NC(=O)CNCC(c2ccccc2)N(C)C)cc1 (stereo not drawn)	MITF inh 65 | MITF inh conf inactive | AlphaScreen intf2 inactive
CC1(C)O[C@H]2[C@@H](O1)[C@@H](C(=O)Nc1cccc(Cl)c1)O[C@@H]1OC(C)(C)O[C@@H]12	none
CCC(=O)N1CCc2cc(S(=O)(=O)N3CC(C)CC(C)C3)ccc21 (stereo not drawn)	MITF inh 81 | MITF inh conf inactive | AlphaScreen intf2 inactive
